# Laboratory results from the supplement of paper PMC10338343.
# ± gives the standard deviation.
# Tested on: EfPiwi piRISC loaded with L1MC piRNA (26 nt)
# Experiment: pre-steady-state target cleavage rate (min^-1); auxiliary factor: 500 nM Ephydatia muelleri Gtsf1; guide: L1MC piRNA 5'p-UAACUAAAUACUAUGCAAGCUGUAGG; MIWI and MILI are mouse PIWI proteins and EfPiwi is from a freshwater sponge; tags in brackets are library labels; higher = faster piRNA-guided slicing of the target
# Experimental: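 Cleave-'n-Seq: a library of target RNAs (target site in constant flanks) at […] was incubated with 1 nM active freshwater sponge Ephydatia fluviatilis Piwi piRISC (synthetic 5'-monophosphorylated piRNA guide) with or without 500 nM EmGtsf1 at 33 °C for 1 min to 16 h. Uncleaved targets were sequenced and the pooled three trials fitted to a burst-and-steady-state model to give the pre-steady-state cleavage rate (min^-1). Sequence is the target site only. Fits with R² ≤ 0 are excluded.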
row,Sequence,pre-steady-state target cleavage rate
1,UCCUGGUACAGCUUGCAUAGUAUUAAGAAA,0.00387 ± 0.0017
2,UCCUGGAUGUCCUUGCAUAGUAUUUAGUA,0.00759 ± 0.0039
3,UCCUGGAUGUCGAACGUAUCUAGUUUAGUUA,< 0.0001
4,UCCUGGAUGUCGUAGCAUAGUAUUUAGUUA,0.00385 ± 0.0025
5,UCCUGGAUCAGCUUGCAUAGUAUUUGUUA,0.00326 ± 0.0029
6,UCCUGGAACAGCUUGCAUAGUAUUUAGUGA,0.00437 ± 0.002
7,UCCUGGUACAGGUAGCAUAGUAUUUAGUUA,0.00853 ± 0.0036
8,UCCUGGAUGUCCUUGCUUAGUAUUUAGUUA,0.00568 ± 0.0037
9,UCCUGCUUCAGCUUGCAUAGUUUUUAGUUA,0.00715 ± 0.0025
10,UCCUGCUACAGGUUCCAUAGUAUUUAGUUA,0.00222 ± 0.0021
11,UCCUCCUACAGCUUGCAUAGAAUUUAGAUA,0.00317 ± 0.0015
12,UCCUGGUACAGCUUGCAAGUAUUUAGUUA,0.00546 ± 0.0031
13,UCCUGGAUCUGCUUGCAUUGUAUUUAGUUA,0.00657 ± 0.003
14,UCCUGGUAGAGCUUGCAUUGUAUUUAGUUA,0.00786 ± 0.0033
15,UCCUGGUACAGAUUGCAUAGUAUUUAGUUA,0.0131 ± 0.0038
16,UCCUGGAUGUCCUUGCAUAGUAUUUAGUUG [g2:g19:cont:t1G],0.00478 ± 0.0018
17,UCCUGCUACAGCUUGCAUAGUAUUUAGUUC [g2:g25:cont:t1C],0.0645 ± 0.016
18,UCCUGGAACAGCUUGCUAUAGUAUUUAGUUA,0.00682 ± 0.0023
19,UCCUGCUACAGGAUGCAUAGUAUUUAGUUA,0.0191 ± 0.0043
20,UCCUGGAUGUCGAACGAUAGUGAUUUAGUUA,< 0.0001

row,Sequence,pre-steady-state target cleavage rate
1,UCCUGCUCAGCUUGCAUAGUAUUUAGUUA,0.065 ± 0.015
2,UCCUGCACAGCUUGCAUAGUAUUUAGUUA,0.0745 ± 0.016
3,UCCUGCUACAGCUUGCAUAGUAGUUUAGUUA,0.00695 ± 0.0028
4,UCCUGGUACAGCUUGCAUAGUAUCUAGUUA,0.004 ± 0.0021
5,UCCUGGAACAGCUUGCAUAGUAUUUACAUA,0.00316 ± 0.0025
6,UCCUGGCACAGCUUGCAUAGUAUUUAGUUA,0.0252 ± 0.0092
7,UCCUGGAUCGAGCUUGCAUAGUAUUUAGUUA,0.0315 ± 0.0069
8,UCCUGGAACAGCAUGCUUAGUAUUUAGUUA,0.00591 ± 0.0025
9,UCCUGGAACAGCUUGCAUAGUAGUUUAGUUA,0.0047 ± 0.0024
10,UCCUCCUACUGCUUGCAUAGUAUUAAGUUA,0.00682 ± 0.0034
11,UCCUGGAUCUGCUUGCUUAGUAUUUAGUUA,0.0931 ± 0.028
12,UCCUGGAUGAGCUUGGAUAGUAUUUAGUUA,0.0043 ± 0.0033
13,UCCUGCUACAAGCUUGCAUAGUAUUUAGUUA,0.00475 ± 0.0013
14,UCCUGCUACAGCUUCCAUAGUAUUUUCAAA,0.0032 ± 0.0021
15,UCCUGGAACAGCUUGCAUACUAUUUUGUUA,0.00252 ± 0.0023
16,UCCUGCUACAGCUUGCAUAGUAAAUAGUUA,0.00532 ± 0.0029
17,UCCUGCUUGUGCUUGCAUAGUAUUUAGUAA,0.00475 ± 0.0026
18,UCCUGGAUGUGCUUGCAUAGUAUUUAUUA,0.00271 ± 0.0022
19,UCCUGGUACAGCUUGCAUAGUAUAUUAGUUA,0.00489 ± 0.0026
20,UCCUGGAUCUGCAUGCAUAGUAUUUAGUUA,0.0798 ± 0.021
